The source of these data is ChEMBL document CHEMBL4513216, “Probing the Open Global Health Chemical Diversity Library for Multistage-Active Starting Points for Next-Generation Antimalarials” (ACS Infect Dis, 2020).

Among all 69,000 compounds or so, about 8,600 (12%) showed an effect of 50% or more. The sample holds strong results, similar compounds and a random draw of the others, so the mix is not that of the screen.

The assay has as its system Plasmodium berghei. The assay is described as follows: Screen against P. berghei liver stage (PbLuc), transformed with Luciferase, at 10uM. It counts as functional, HepG2. Conditions: tested at 10 uM.
Turning to `CNC(=O)CN1CCC(CN(C)CCSc2ccccc2)CC1`, the INHIBITION is recorded as -70.7%. As to `Cc1cnn(CC2CCCCN2C(=O)Cc2c(C)noc2C)c1` (stereo not drawn), the INHIBITION turned out to be 8.53%. Consider `Cc1cc(C[C@@H]2COC[C@H]2NCc2ccc(C)c(C)c2)on1`, for which the INHIBITION came out at 1.5%.

As to `COCCCN1C(=O)CC[C@H]2CN(Cc3ccc4nonc4c3)CC[C@H]21`, the INHIBITION stood at 53.4%.

As to `CS(=O)(=O)NC1CCCN(C(=O)COCc2ccccc2)C1` (stereo not drawn), the INHIBITION was determined as -75.98%. The result for `CN(CCCC1CCCO1)S(=O)(=O)NCc1ccccc1` (stereo not drawn) reads 16.1%. To `Cn1ccnc1CNC(=O)CC1CCCCO1` (stereo not drawn) belongs 19.25%; to `O=C(Cc1ccccn1)N1CCCC(c2nccn2CC2CCC2)C1` (stereo not drawn), 10.7%; to `CCC(=O)Nc1c(C)nn(COc2cccc(F)c2)c1C`, 26.7%. Take `Cc1ccc(C2CCCN(S(=O)(=O)N3CCOCC3)C2)nc1` (stereo not drawn): the INHIBITION is given as 19.85%. The result for `Cn1cnc2c1CCN(CCCS(=O)(=O)c1ccccc1)C2` reads -1.14%; that for `CN(C)c1cccc(C(=O)NCC2(O)CCOCC2)c1`, 58.3%; that for `CC1CN(C(=O)CN(Cc2ccccc2)C2CC2)CCO1` (stereo not drawn), 15.6%.

Consider `N#Cc1ccc(CN2CCOCC2)cc1`, for which the INHIBITION is listed as 40.6%. To `Cc1cc(NC(=O)C(C)N2CCN(c3ccccc3F)CC2)no1` (stereo not drawn) belongs 8.38%.

As for `CC(C)c1nnc2n1CCN(c1nc3ccccc3o1)C2`, the INHIBITION amounted to 16.8%. To `c1ccc(OCC2C[C@@H]3[C@@H](C2)OCCN3Cc2ccoc2)nc1` (stereo partly drawn) belongs 54.4%. To `COc1c(CNC2CCN(c3ccccn3)CC2)c(C(C)C)nn1C` belongs 40.2%. To `NC(=O)NCC1CCCCN1Cc1nc(-c2ccco2)no1` (stereo not drawn) belongs -31.1%; to `Cc1ccc(S(=O)(=O)N2CC[C@@H]3C[C@H](NC(=O)c4n[nH]cc4Cl)[C@@H]32)cc1`, 6.521%. For the compound `CNS(=O)(=O)c1cccc(C(C)NCc2nccn2C(C)C)c1` (stereo not drawn), the INHIBITION is listed as 23.5%. The result for `CC1=Nc2c(c(=O)[nH]n2C2CCOCC2)C(c2cccc(O)c2)S1` (stereo not drawn) reads 0.29%; that for `CNC(=O)CN1CCO[C@H]2CN(CC3CCOCC3)C[C@H]21`, 13.7%. Consider `CS(=O)(=O)NCCCN1CCCCC1c1cc2ccccc2[nH]1` (stereo not drawn), for which the INHIBITION is on record as 52%.

Regarding `CC(C)COCC1CN(Cc2ccsc2)Cc2ncn(C)c21` (stereo not drawn), the INHIBITION stood at 16.4%. On to `CC1CCC2(CC1)Nc1ccccc1CO2` (stereo not drawn), for which the INHIBITION is 29.7%. The result for `CCS(=O)(=O)NC[C@]12COC[C@H]1CN(Cc1cc(C)on1)C2` reads 18.8%; that for `COCc1cc(O)nc(C2CCCN(Cc3cccc(OC)c3)C2)n1` (stereo not drawn), 57.5%. As to `Cc1c(C)n(CC(O)CN2CCC(C)CC2)c2c(Cl)cccc12` (stereo not drawn), the INHIBITION stood at 37.3%. To `Cc1cc(F)ccc1N1CCC(N2C[C@@H](CN(C)C)[C@@H](CO)C2)CC1` belongs 38%. The result for `CCOC(=O)N1CCN(C(=O)c2cc(-c3ccc(Cl)cc3Cl)on2)CC1` reads -6.91%. To `Cc1ccc(CNC(=O)CN2CCOC(Cn3cccn3)C2)s1` (stereo not drawn) belongs -45.4%; to `COc1ccc(CN2CCO[C@H]3CN(C(=O)C4CC4)CC[C@H]3C2=O)cc1`, -47%; to `Cc1ccc(NC(=O)CN[C@H](C(N)=O)C(C)C)cc1F`, 10.7%. On to `CN1C[C@H]2N(c3ncccn3)CCC[C@@]2(C(=O)NCC2CC2)C1`, for which the INHIBITION worked out at 67.5%. The result for `CCCN1CCC=C(C2c3nc[nH]c3CCN2C(=O)c2ccco2)C1` (stereo not drawn) reads 25.1%; that for `O=c1c2c[nH]c(N3CCOCC3)nc-2cn1C1CCS(=O)(=O)C1` (stereo not drawn), 24%; that for `CC(C)n1nc2c(cc1=O)CN(CCCN1CCCC1=O)CC2`, 11.9%. To `CCSCCC(C)N(C)C(=O)c1ccc(C)o1` (stereo not drawn) belongs 85.2%. As for `O=C1CC(c2ccncc2)C2(CCN(C(=O)c3cccc(F)c3)CC2)N1` (stereo not drawn), the INHIBITION is given as 11.3%. Turning to `N#Cc1cccc(CN2CCn3cc(Cn4cccn4)nc3C2)c1`, the INHIBITION is 58.8%. On to `CC(OCC1CC1)C(=O)Nc1cccc(C(=O)Nc2ccncc2)c1` (stereo not drawn), for which the INHIBITION is 82.4%.

As for `Cc1ccccc1C1CCN(CCNC(=O)CS(C)(=O)=O)C1` (stereo not drawn), the INHIBITION is recorded as 36.9%.

On to `Cc1ccccc1C(=O)N1CCC2(CC1)CC(c1cnn(C)c1)CO2` (stereo not drawn), for which the INHIBITION stood at 53.2%.

`COCC1COCCC12CCN(C(=O)CCc1ccccc1C)CC2` (stereo not drawn): the INHIBITION came to -30.6%.

Regarding `Cc1nc(C2CCCN2CC(=O)N2CCc3ccccc32)no1` (stereo not drawn), the INHIBITION is listed as 46.2%.

Regarding `C=C(C)COCCNC(=O)Nc1cccc(Cn2nc(C)nc2C)c1`, the INHIBITION was determined as 62.8%. The result for `COc1ccccc1C(=O)N(C)C1CCN(c2ccccn2)CC1` reads 19.5%; that for `COc1c(C2CCCN2C(=O)c2ccc(N(C)C)nn2)c(C)nn1C` (stereo not drawn), -57.4%; that for `CS(=O)(=O)c1ccc(CN2CCCC3(C2)C(=O)Nc2ccccc23)cc1` (stereo not drawn), 69%. The result for `Cc1nc(N(Cc2ccncc2)CC2CCCO2)c2ccsc2n1` (stereo not drawn) reads 40.8%; that for `Cc1ccc(S(=O)(=O)NC(=O)c2cccc3c2OCCO3)c(C)c1`, 23.7%; that for `COCCn1cnnc1CN(C)c1nc(N)ncc1C`, 0.897%.

For the compound `O=C(c1ccco1)N1CC[C@@H]2O[C@H](COCC3CCOCC3)CC[C@@H]21`, the INHIBITION is recorded as -4.99%. As for `COCCN1CCOCC2(CCCN(Cc3cccc(F)c3)C2)C1` (stereo not drawn), the INHIBITION is listed as 46.9%.

`CC(C)CN1C[C@@H]2C[C@H](C(=O)NCc3cccnc3)[C@H](C1)O2`: the INHIBITION is 58.5%. As to `O=C(NCCCNC(=O)C1CCC1)NCCn1cccc1`, the INHIBITION turned out to be 54.4%.

On to `Cc1ccc(S(=O)(=O)N2CCC(Cn3cc(C(C)(C)N)nn3)CC2)s1`, for which the INHIBITION worked out at 61.8%. As for `O=c1[nH]c2cn(-c3cccc(Cl)c3)c(=O)n2n1Cc1cccc(F)c1`, the INHIBITION was 34%. The result for `Cn1ccnc1SC1CCc2ccccc2NC1=O` (stereo not drawn) reads 4.07%; that for `Cc1cc(NCCN2CCNC2=O)nc2cc3c(cc12)CCC3`, 59.5%. The result for `CCc1cc(N(C)Cc2ccnc(C)c2)n2nc(C)c(C)c2n1` reads 73.5%; that for `O=C(CN1CCOC(c2ccc(Cl)c(Cl)c2)C1)NCc1ccco1` (stereo not drawn), 21.5%; that for `CNc1nc2c(s1)C(=O)CN(C(=O)NCCc1ccccc1)C2`, 23.4%.

With `CCn1nc(C)cc1NC(=O)CCn1nc(C)c2ccccc21`, the INHIBITION was 20.9%. To `Cn1c(=O)[nH]c(=O)n2c(CC(=O)Nc3ccccc3)cnc12` belongs 32.5%; to `CCC1CCCN(C(=O)NCc2cccnc2-n2cccn2)C1` (stereo not drawn), 33.8%; to `COc1c(CNC2CCc3cc(C)ccc32)c(C)nn1C` (stereo not drawn), 21.5%. To `CCC[C@@H]1CN(C(=O)c2ccccc2C(C)=O)C[C@H]1N(C)C` belongs 8.92%; to `O=C(N1CCOCC1)N1CCc2ncnc(Oc3cccnc3)c2CC1`, 0.734%. To `CS(=O)(=O)N1C[C@H]2CC[C@@H](C1)N(C/C=C/c1ccc(F)cc1)C2` belongs 31.7%; to `Cc1nn(CC(=O)N2CCN(Cc3cn(C)nc3C)CC2)cc1Br`, 51%; to `CC(C)CCn1ccc(NC(=O)N2CCCC2C(C)(C)O)n1` (stereo not drawn), 29.9%. With `CN1CCN(CC2(O)CCCN(C(=O)Cc3cccc(O)c3)CC2)CC1` (stereo not drawn), the INHIBITION is recorded as -2.09%. With `c1ccc2oc(CCCN3CCOC(Cn4cncn4)C3)nc2c1` (stereo not drawn), the INHIBITION is listed as 47.1%. To `O=C(NCC1(c2cccs2)CCCCC1)N1CCOC(CO)C1` (stereo not drawn) belongs -39.4%. To `O=C1CCC(=O)N1Cc1ccc(C(=O)N2CCCC2c2cccs2)cc1` (stereo not drawn) belongs -21.9%. To `Cc1noc(C)c1CN1CC[C@H]2[C@@H]1CCC(=O)N2CC1CCOCC1` belongs 6.67%. For the compound `CCc1noc(CN2CCN(C(=O)COC)CC2)n1`, the INHIBITION came out at 25.6%. To `O=C(NCc1ccco1)[C@@]12CCO[C@@H]1CCN(C1CCC1)C2` belongs 29%. To `CCn1c(CC2CCN(C(=O)c3cc(C(C)C)n[nH]3)CC2)n[nH]c1=O` belongs 41.5%; to `c1cnc(N2CCCn3c(nnc3Cn3cccn3)C2)nc1`, -7.24%; to `COCCNC(=O)CCc1c(C)nn(-c2nc(C)c(C)c(=O)[nH]2)c1C`, -8.69%. Take `CNC(=O)CCOC(=O)c1cccc(-n2cccn2)c1`: the INHIBITION is reported as 77.7%. As for `Cc1nc2n(n1)CC(NCc1ccnc(-c3ccccc3)n1)CC2` (stereo not drawn), the INHIBITION is -15%. As for `CN(C)C(=O)COCC1CN(S(C)(=O)=O)Cc2ncn(C)c21` (stereo not drawn), the INHIBITION was determined as 38.2%. On to `CN(C)C(=O)c1ccc(CNc2c(Cl)cccc2C#N)cc1`, for which the INHIBITION is reported as 45.2%.

As to `CC/C=C(/C)C(=O)NS(=O)(=O)c1ccc(C#N)cc1C(F)(F)F`, the INHIBITION was -7.53%. As for `Cc1nc(CN(C)c2nccc(C(F)(F)F)n2)cs1`, the INHIBITION is 50.1%. To `CC(C)COCC(NC(=O)c1ccccn1)c1ccco1` (stereo not drawn) belongs 8.25%; to `Cn1cnc2cc(CCC(=O)Nc3n[nH]c(C4CCCO4)n3)ccc21` (stereo not drawn), 8.99%. For `N#Cc1cc(F)ccc1Cn1cnc(C2CCC2)cc1=O`, the INHIBITION is on record as 26.6%. The result for `CCc1cc(N(C)Cc2ccno2)n2nc(C)c(C)c2n1` reads -2.73%; that for `CCC(C)(CC(=O)O)NC(=O)Cc1ccccc1F` (stereo not drawn), 64.2%; that for `COc1cn(CC(=O)N2CCN(c3ccc(F)cc3)CC2)c(C)cc1=O`, 39.6%.

Take `CO[C@H]1CCN(Cc2cnn(C)c2)[C@@H]2CN(Cc3ccncc3)C[C@H]12`: the INHIBITION is recorded as 7.31%. To `CNc1cncc(C2CCCN2Cc2ccnc(C)n2)n1` (stereo not drawn) belongs 48.6%. The result for `O=C1CC(N(C(=O)c2ccc(F)c(C(F)(F)F)c2)C2CC2)C(=O)N1` (stereo not drawn) reads 0.914%; that for `c1cnc(-c2nn3c(CN4CCCCC4)nnc3s2)cn1`, 6.83%. To `Cc1ccc(NC(=O)[C@@H]2C[C@H](C(=O)O)CN(Cc3sccc3C)C2)cn1` belongs 29.4%.

Regarding `O=S(=O)(NCC1CCN(c2cnccn2)CC1)C1CC1`, the INHIBITION worked out at 27.5%. Take `Cc1ccc(SC2CCCC2)c(C(=O)NCCc2n[nH]c(=O)[nH]2)c1`: the INHIBITION was 49.9%. To `COCC(NC(=O)c1cn(-c2cccc(Cl)c2F)nn1)C1CC1` (stereo not drawn) belongs 51.2%. `CCN(CC)Cc1cn2c(n1)CN(C(=O)c1cnccn1)CC2`: the INHIBITION was 37%. The result for `COc1ccc(-c2cnc(CN(CC(N)=O)C3CCCC3)o2)cc1` reads 19.9%; that for `CC1c2ncc(CN3CCN(C)CC3)n2CCN1Cc1ccsc1` (stereo not drawn), 27.3%. To `CC1(C)CC(N(Cc2ccncc2)Cc2cccnc2)CC(C)(C)N1` belongs 50.1%; to `CC(C(=O)N1CCN(Cc2ccncc2)CC1)n1cncn1` (stereo not drawn), 4.25%.
